# Assay outcomes (PubChem)
# RXFP1 antagonist: antagonists of human relaxin receptor RXFP1; HEK293-RXFP1, relaxin-stimulated cAMP HTRF, 30 min; active compounds read low; Q9HBX9; activity change, negative = inhibition, % at 57.5 µM; AID 1259400; 350,000 compounds, 0.59% hits;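 active means activity change of -60% or lower, but not beyond a set lower limit; inconclusive means change between -60% and -40%, or beyond the set limit; inactive means change above -40%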
# Akt phos inh: Akt phosphorylation inhibition. Neuro2A IGF-stimulated pAkt S473 HTRF, 20 min; active compounds read low. activity change, % for hits at 50 µM. 360,000 compounds, 0.32% hits. AID 651550; in the data active means activity change below about -80%; inconclusive means mostly about -51% to -80%
#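 Neuro2A cells (4,500/well, DMEM with 0.5% FBS) were treated with compound at a single 50 µM final concentration, stimulated with 6 nM IGF for 20 min at 37 °C, and lysed. Phospho-Akt Ser473 was read by HTRF as 665/615 ratio ×10^4.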
# KCNH2 3.1 block: inhibitors of human KCNH2 3.1 potassium channel isoform | activity change, % (tested at about 1.8 µM) | U2OS KCNH2 3.1, thallium flux FluxOr; active compounds read low | 340,000 compounds, 0.95% hits;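 active means maximum activity change below -70%; inconclusive means maximum activity change from -70% to -50%; inactive means maximum activity change above -50%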;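 further: thallium influx rate constant from kinetic fluorescence after stimulation buffer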
#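 Thallium flux via FluxOr fluorescence (Red40 quencher, 45 min loading) in U2OS cells virally expressing the KCNH2 3.1 isoform (1.77 x 10^8 /mL virus, overnight at 37 C). Rate constants from 2-min kinetic reads post-stimulation, normalised to positive and negative controls.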
# hERG WT inh: blocks the wildtype human KCNH2 potassium channel; AID 720551; Q12809; activity change, % at 1.84 µM; 340,000 compounds, 0.37% hits; U2OS, BacMam KCNH2, thallium flux FluxOr; active compounds read low;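 active means maximum activity change below -70%; inconclusive means maximum activity change between -70% and -50%; inactive means maximum activity change above -50%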
#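 U2OS cells transduced with wild-type KCNH2 virus are loaded with FluxOr dye for 45 min, and thallium flux is measured in kinetic reads before and after stimulation buffer. Rate constants are normalized to DMSO controls.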
# RXFP1 ag: RXFP1 (human) receptor agonism | Q9HBX9 | HEK293T-RXFP1 cAMP TR-FRET, 30 min; response scale: percent of porcine relaxin response, buffer zero | Potency, µM (highest dose often 57.5 µM), actives largely listed as activators | 370,000 compounds, 0.3% hits; active means well fitted activation curve with a large enough effect; inconclusive means small, poorly fitted or top-dose-only effect; further: nearly all actives have a fitted effect of over 60% in size
#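 Agonist response is measured as cAMP accumulation in an RXFP1-transfected HEK293T line under PDE4 inhibition. Values are scaled between buffer-only and 29 nM porcine relaxin, and EC50s come from standard Hill equation fits.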
# A number is an active result; 0 = inactive; ? = inconclusive; - = no result given. Shown are actives, neighbours in structure and some others; about 1.7% of the full set was active somewhere.
SMILES,RXFP1 antagonist,Akt phos inh,KCNH2 3.1 block,hERG WT inh,RXFP1 ag
CCCOc1ccc(CC(=O)NCC2(c3ccccc3)CCOCC2)cc1OC,0,-116.8%,0,0,0
O=C(C1CC1)N1CCc2cc(Br)cc(S(=O)(=O)NC3CCCCC3)c21,0,-119%,0,0,0
O=C(O)CSc1nnc(-c2ccco2)o1,0,0,0,0,0
CCOC(=O)C1=C(C)OC(N)=C(C#N)C1C1CCCCC1 (stereo not drawn),0,-118%,0,0,0
CC(C)Oc1ccc(OCCCN2CCCCCC2)cc1,0,0,0,0,0
CCCCc1ccc(NC(=S)N2CCN(c3ccccn3)CC2)cc1,-68.7,0,0,0,0
O=C(O)c1ccc2c(c1)C(=O)N(NC(=O)c1ccccc1)C2=O,0,0,0,-230.1,0
Cc1ccc(CN(Cc2cc3cc(C)ccc3[nH]c2=O)C(=O)N2CCOCC2)cc1,0,-106%,0,0,0
CCN(CC)C(=O)CSc1nc2c(sc(=S)n2-c2ccccc2)c(=O)n1Cc1ccco1,0,0,-78,0,0
CC12CCC(=O)N1C(C(=O)Nc1nc3ccc(Cl)cc3s1)CS2 (stereo not drawn),-60,0,0,0,0
Cc1ccccc1C(=O)Nc1ccnn1C1CCN(CC2CC=CCC2)CC1 (stereo not drawn),0,0,0,0,0
CN(CC(=O)Nc1ccc(N2CCOCC2)cc1)CC(=O)Nc1ccc(N2CCOCC2)cc1,0,0,0,0,0
O=C1c2[nH]nc(-c3ccccc3O)c2C(c2ccc(Cl)cc2)N1Cc1ccco1 (stereo not drawn),-111,-,-,-,0
COc1ccc(N=Nc2nc3ccc(Br)cc3n2C)cc1,0,-106%,0,0,0
O=C(Nc1ccc(C(=O)NN2C(=O)c3ccccc3C2=O)cc1)c1ccccc1,0,0,0,0,0
OCCNc1nc(N2CCCCC2)nc2ccccc12,0,0,0,0,0
CCOc1ccc(CN2CCC(n3nccc3NC(=O)c3ccccc3OC)CC2)cc1,0,0,0,-154.2,0
CN(C)c1ccc(C2Nc3cccc4cccc(c34)N2)cc1,0,0,0,0,0
COc1ccc(Cl)cc1NC(=O)c1ccc2c(SCC(=O)O)c3c(nc2c1)CCCC3,0,0,0,0,0
CCc1cc(=O)[nH]c(SCc2cccc3ccccc23)n1,0,0,-110,0,0
O=C(Nc1ccc(S(=O)(=O)Nc2nccs2)cc1)c1cc(-c2ccccn2)nc2ccccc12,0,0,0,0,0
CCC(=O)c1cn(CC(=O)OC)c2ccccc12,0,0,0,0,0
CN(C)c1cccc(C(=O)N(C)C2CCCN(Cc3ccccc3F)C2)c1 (stereo not drawn),0,0,0,-70.9,0
Cc1cc(C)c(C#N)c(SCC(=O)Nc2ccc(S(=O)(=O)Nc3ncccn3)cc2)n1,0,0,-,0,0
COc1ccccc1C(=O)Nc1ccnn1C1CCN(CCCc2ccccc2)CC1,0,0,-103,-105,0
SMILES,RXFP1 antagonist,Akt phos inh,KCNH2 3.1 block,hERG WT inh,RXFP1 ag
Cc1c(CCC(=O)NCCCn2ccnc2)c(=O)oc2c(C)c3oc4c(c3cc12)CCCC4,-,0,-159.1,-150.1,0
CC(C(=O)Nc1ccc(S(=O)(=O)N2CCCC2)cc1)N1CCc2ccccc2C1 (stereo not drawn),0,0,-187,0,0
COc1cccc(CN2CCCC(C(=O)c3ccc4c(c3)OCO4)C2)c1O (stereo not drawn),0,0,0,0,0
COc1ccc2c(=O)c3c(=O)n(-c4ccccc4)c(-c4ccco4)nc3oc2c1,0,0,0,0,0
Cc1ccc(S(=O)(=O)/N=C(/Nc2ccccc2C)c2ccccc2)cc1,0,0,0,0,-
COc1ccc(NC(=O)CSc2nnnn2C2CCCCC2)cc1,-78.4,0,0,0,0
Cc1ccc(NC(=O)CCn2cccc2)cc1,0,0,0,0,0
COCCn1nnnc1C(c1ccc2ncccc2c1)N1CCc2ccccc21 (stereo not drawn),0,0,0,0,0
CCOC(=O)C1(Cc2cccc(OC)c2)CCN(Cc2cc(OC)ccc2OC)CC1,0,0,?,0,0
COc1ccc(C2C=C(c3ccc(Cl)c(Cl)c3)Nc3ncnn32)cc1 (stereo not drawn),0,-,-,-,0
CCOc1ccc(-c2cc(OC(=O)c3ccccc3)c3c(C)oc(C)c3c(=O)c2)cc1,0,-,-,-,0
C=C(C)c1cccc(C(C)(C)NC(=O)N2CCN(C(=O)OCC)CC2)c1,0,0,-71,0,-
COc1ccc(NC(=O)C[C@H]2C(=O)N(c3ccc(OC)cc3)C[C@@H]2c2ccc(Br)cc2)cc1,0,0,0,0,-
O=C(NCCN1CCOCC1)c1cc2sccc2n1Cc1ccc(Cl)cc1,0,0,?,0,0
COc1cc2oc3ccccc3c2cc1N(CC(=O)N(C)C)S(=O)(=O)c1ccccc1,0,0,-84.2,0,0
Cc1nc(N2CCN(C)CC2)c2sc(=S)n(C)c2n1,-,0,0,0,0
CCOP(=O)(OCC)C(NC(=O)c1ccc(OC)cc1)c1ccccc1 (stereo not drawn),0,0,-96,0,0
Cc1ccc2c(c1)c1c(n2CC(O)CNC2CCCC2)CCCC1 (stereo not drawn),-82,0,0,0,0
Cc1ccc(C(=O)NCC(c2cccnc2)N2CCc3ccccc3C2)cc1C (stereo not drawn),0,-,-,-,0
O=C1c2[nH]nc(-c3ccccc3O)c2C(c2ccccc2)N1Cc1ccco1 (stereo not drawn),0,0,0,0,0
O=C(CSc1nnc(-c2cccnc2)n1CCN1CCCCC1)Nc1cccc(Cl)c1,0,0,-87,0,0
Cn1nc(CC(=O)NC2CCCCCCCCCCC2)c2ccccc2c1=O,0,0,0,0,0
CCOC(=O)N1CCN(C(=O)NC2CCCCC2)CC1,0,0,-71.0,0,0
COc1ccc(C(=O)Oc2ccc(Br)cc2C(=S)N2CCOCC2)cc1,-67,0,0,0,0
COc1ccc(/C=C/c2c(-c3ccccc3OC)sc3ccccc23)cc1OC,-,0,0,0,-
SMILES,RXFP1 antagonist,Akt phos inh,KCNH2 3.1 block,hERG WT inh,RXFP1 ag
CSc1nc(SCC(=O)O)c2c3c(sc2n1)COC(C)(C)C3,0,0,0,0,?
O=C(NC1CC1)c1nc(Cn2cc([N+](=O)[O-])cn2)no1,0,0,0,-73.2,0
CC1(C(=O)N2Cc3ccccc3C2)CCN1C(=O)C1(c2ccc(Cl)cc2)CC1 (stereo not drawn),-,0,-,-,-
Cc1ccc(CS(=O)(=O)c2nsc(C)c2C#N)cc1,0,0,-,0,0
O=C(CN1CCN(C(=O)N2CCOCC2)CC1)Nc1ccc(Br)cc1,0,0,-70.5,-118.2,0
CCc1ccc(NC(=O)C2CCN(C(=O)[C@@H]3Cc4ccccc4CN3)CC2)cc1,0,0,0,0,0
O=C(CN1C(=O)C2CC=CCC2C1=O)N1CCN(S(=O)(=O)c2ccccc2)CC1 (stereo not drawn),0,0,0,0,-
